Experimental data as given in PubChem BioAssay AID504329 (Southern Research Specialized Biocontainment Screening …, 2011).
About 1,000 (0.29%) of roughly 340,000 compounds were called active. Only a sample is shown. Measured potencies and affinities stand elsewhere. Unmarked numbers belong to inactive results. Rule as the data show it: inconclusive = inhibition above about 27% without an active follow-up result; inactive = below that.

Experiment: H1N1 influenza NS1A inhibitors, functional cell based assay (AID 504329)
Settings: percent inhibition, at 12.5 µM, active compounds read high

| SMILES | inhibition |
| --- | --- |
| CN=C1CC(C)(C)CC(=O)/C1=C(/O)CCCN1C(=O)c2ccccc2C1=O | -2.2% |
| CC12CCC(=O)N1C(C(=O)Nc1nc(-c3ccc(F)c(F)c3)cs1)CS2 (stereo unspecified) | -0.9% |
| Cc1cccc(NC(=S)NC2CC3CCCC(C2)N3CC(C)C)c1 (stereo unspecified) | -0.58% |
| COc1cccc(CN2CC(C(=O)N(C)Cc3ccnc4ccccc34)CCC2=O)c1 (stereo unspecified) | -0.38% |
| COc1cc2cc(CN(CCCN3CCOCC3)C(=O)Nc3ccccc3F)c(=O)[nH]c2cc1OC | -7.1% |
| CCCCNC(=O)Cc1coc2ccc3ccccc3c12 | -8.22% |
| CCC(C)[C@H](NS(=O)(=O)c1ccc(C)cc1)C(=O)N1CCC(C(=O)N[C@H](C(=O)O)c2ccccc2)CC1 (stereo partly specified) | -3.12% |
| COc1ccc2[nH]c3c(c2c1)CCN1C(=O)C(CC(=O)NCCCn2ccnc2)C[C@H](C(=O)N2CCOCC2)[C@@]31C (stereo partly specified) | -0.65% |
| COc1ccc(S(=O)(=O)N2CN3CCN(C3)C2)cc1OC | -1.61% |
| CC(=O)Nc1cccc(OCC(=O)NCCC2=CCCCC2)c1 | 5.18% |
| Cc1ccc(NC(=O)CSc2n[nH]c(-c3ccncc3)n2)cc1 | -14.5% |
| Cc1ccc(NC(=O)CSc2n[nH]c(-c3ccco3)n2)cc1 | -7.19% |
| CCC(C)(C)C1CCc2[nH]nc(C(=O)NCCCNC(=O)OC(C)(C)C)c2C1 (stereo unspecified) | 7.94% |
| Cc1ccccc1CN1CCN(CC(=O)NCc2ccccc2)CC1 | -8.48% |
| COc1cc(C2CC(=O)Oc3c(C(CCN4CCOCC4)c4ccc(N(C)C)cc4)c(OC)cc(OC)c32)cc(OC)c1OC (stereo unspecified) | 19.5% |
| COc1ccc(C(CCN2CCCC(C)C2)c2c(OC)cc(OC)c3c2OC(=O)CC3c2cc(OC)c(OC)c(OC)c2)cc1 (stereo unspecified) | -7.41% |
| COc1ccc(C2CC(=O)Oc3c(C(CCN4CCOCC4)c4cc(OC)c(OC)c(OC)c4)c(OC)cc(OC)c32)cc1 (stereo unspecified) | -11.8% |
| COc1ccc(C2CC(=O)Oc3c(C(CCN4CCN(c5ccccc5)CC4)c4ccc(N(C)C)cc4)c(OC)cc(OC)c32)cc1 (stereo unspecified) | 16.5% |
| COc1cc(C(CCN2CCOCC2)c2c(OC)cc(OC)c3c2OC(=O)CC3c2ccc(N(C)C)cc2)cc(OC)c1OC (stereo unspecified) | 13.9% |
| COc1cc(C2CC(=O)Oc3c(C(CCN4CCN(c5ccccc5)CC4)c4ccc(N(C)C)cc4)c(OC)cc(OC)c32)cc(OC)c1OC (stereo unspecified) | 18% |
| Cc1ccc(S(=O)(=O)NC(C)C(=O)Nc2ccc(C(N)=O)cc2)cc1 (stereo unspecified) | 7.11% |
| CN1C(=O)/C(=C\c2ccncc2)SC1=Nc1ccccc1 | 2.83% |
| CC(CCc1ccccc1)NC(=O)c1ccco1 (stereo unspecified) | 18.9% |
| COc1ccc(N=c2oc3c(OC)cccc3cc2C(=O)NCc2ccco2)c(OC)c1 | 10.4% |

| SMILES | inhibition |
| --- | --- |
| CCOc1ccccc1N(C(=O)c1snc(C(N)=O)c1N)C(C(=O)NCc1ccccc1)c1ccc(O)cc1 (stereo unspecified) | 11.4% |
| CCOc1cc(/C=N/NC(=O)c2cccc([N+](=O)[O-])c2)ccc1OS(=O)(=O)c1ccccc1 | -5.88% |
| OCCC1CN(C2CSCCSC2)CCN1Cc1ccccc1 (stereo unspecified) | -6.56% |
| CN1CCN(c2ccc(CNS(=O)(=O)c3ccc(F)cc3Cl)cc2)CC1 | -10.3% |
| Cc1nc(SCC(=O)NCc2ccccc2)c2c(=O)n(C)c(=O)n(C)c2n1 | -13.1% |
| O=C(N/N=C/c1ccccn1)c1cccc(S(=O)(=O)N2CCCC2)c1 | -3% |
| COc1ccccc1NS(=O)(=O)c1cccc(C(=O)N/N=C/c2c(CO)cnc(C)c2O)c1 | 17.7% |
| Cc1ncc(CO)c(/C=N/NC(=O)c2ccc(O)cc2)c1O | 15.5% |
| COc1ccc(C(=O)N/N=C/c2c(CO)cnc(C)c2O)cc1 | 21.8% |
| Cc1ncc(CO)c(/C=N/NC(=O)c2ccoc2C)c1O | 7.34% |
| Cc1ncc(CO)c(/C=N/NC(=O)c2ccccc2Br)c1O | 18.5% |
| CC(C)C(NC(=O)C1CC(=O)N(Cc2ccccc2)C1)c1nc2ccccc2[nH]1 (stereo unspecified) | -13.6% |
| O=C(c1cc2ccccc2c(=O)o1)N1CCCCCC1 | -12.3% |
| Cc1cc(N2CCOCC2)ccc1/C=C1\NC(=O)N(Cc2ccccc2F)C1=O | -4.62% |
| CC(=O)Nc1nc(CCl)cs1 | -0.43% |
| Oc1ccc(N=Nc2ccc3ccccc3c2)cc1 | 3.88% |
| Oc1[nH]c2ccccc2c1N=Nc1ccccc1F | -4.52% |
| O=S(=O)(O)c1cccc(N=Nc2c(O)ccc3ccccc23)c1 | 22.8% |
| NS(=O)(=O)c1ccc(N=Nc2c(O)c(C(=O)O)cc3ccccc23)cc1 | 14% |
| Cn1c(O)c(N=Nc2ccc(F)cc2)c2ccccc21 | -0.89% |
| O=C(O)c1cc(N=Nc2c(O)ccc3ccccc23)cc(C(=O)O)c1 | 13.6% |
| O=C(O)c1cc2ccccc2c(N=Nc2cccnc2)c1O | 16.2% |
| NS(=O)(=O)c1ccc(N=Nc2c(O)ccc3ccccc23)cc1 | 7.02% |
| Cc1ccccc1C(=O)N=c1sccn1C | -5.97% |

| SMILES | inhibition |
| --- | --- |
| O=C(NC1CCCCC1)c1c(O)nc2sccn2c1=O | 0.11% |
| O=C(COc1ccccc1Cl)Nc1ccccc1C(=O)Nc1cccc(C(=O)O)c1 | 1.12% |
| COc1ccc(-c2cc(C(=O)Nc3cccc(S(=O)(=O)NCc4ccco4)c3)c3ccccc3n2)cc1OC | -2.45% |
| COc1ccccc1C(=O)N/C(=C\c1ccc(Br)cc1)C(=O)NCCO | -1.68% |
| COC(=O)N/N=C(\C)c1ccc(C)c([N+](=O)[O-])c1 | 2.68% |
| CCC(CC)C(=O)Nc1nnc(S(=O)(=O)Nc2ccccc2C)s1 | -5.98% |
| O=C(COc1ccccc1)NCC(=O)N/N=C/c1ccco1 | 8.38% |
| O=C(Nc1ccccc1N1CCOCC1)c1cccc(Oc2ccccc2)c1 | 5.8% |
| Oc1[nH]c2ccccc2c1N=Nc1ccccn1 | -23.1% |
| CCCCn1c(O)c(N=Nc2ccccn2)c2ccccc21 | -1.48% |
| CN(C)S(=O)(=O)c1ccc(Cl)c(C(=O)NNC(=O)Cc2nc3ccccc3n2C)c1 | -3.93% |
| CCOc1ccc(N2C(=O)c3ccccc3C2=O)cc1 | 5.19% |
| Cc1cc(C)nc(NS(=O)(=O)c2ccc(N3C(=O)c4ccccc4C3=O)cc2)n1 | -5.14% |
| CCO/C=C1\C(=O)N(c2ccccc2)C(=O)c2ccccc21 | 4.03% |
| CCO/C=C1/C(=O)N(c2ccc(OC)cc2)C(=O)c2ccccc21 | 1.21% |
| Cc1[nH]c2ccccc2c1C(=O)C(=O)N1CCCc2ccccc21 | -5.75% |
| Cc1cc(N(CCO)CCO)ccc1C(c1ccc(N(CCO)CCO)cc1C)c1ccccc1Cl | 19.6% |
| Nc1ccc(N(CCO)CCO)cc1 | 11.7% |
| O=C1CCC(C(=O)N2CCSCC2)CN1CCc1ccccc1 (stereo unspecified) | 5.31% |
| CCOC(=O)C1=C(Cc2ccc(F)cc2)C(=O)c2ccccc2C1=O | 19.2% |
| CCOC(=O)C1=C(Cc2ccc(Cl)cc2)C(=O)c2ccccc2C1=O | 21.1% |
| N#Cc1c(N)nc2c(c1-c1ccc(F)cc1)CCC2 | 0.84% |
| C[C@H](C(=O)NCc1ccccc1)C(=O)c1ccccc1 | 8.83% |
| COc1ccc(-c2csc(N(CCc3ccc(OC)c(OC)c3)C(=O)COc3ccccc3)n2)cc1 | 1.44% |

| SMILES | inhibition |
| --- | --- |
| CC(C)CCn1nnnc1C(c1ccc(F)cc1)N1CCC(C(N)=O)CC1 (stereo unspecified) | -2.77% |
| CC(=O)c1ccc(-c2ccccc2)cc1 | 7.71% |
| O=C(NCc1cccs1)C1CCN(c2nccs2)CC1 | 5.59% |
| COc1ccc(/C=N\NC(=O)C2=NNC(=O)C2C)cc1 (stereo unspecified) | 3.13% |
| O=C(N/N=C/c1ccccc1)c1cc[n+]([O-])cc1 | -4.01% |
| COc1cc(/C=N/NC(=O)c2ccncc2)c([N+](=O)[O-])cc1OC | -2.25% |
| COc1cc(/C=N/NC(=S)Nc2cccc(C(=O)O)c2)ccc1O | -4% |
| COc1cc(OC)c([N+](=O)[O-])cc1/C=N/NC(=O)c1ccncc1 | 1.29% |
| COc1cc(/C=N/NC(=O)C2=NNC(=O)C2C)ccc1O (stereo unspecified) | -32.2% |
| O=C(N/N=C/c1ccc(Br)cc1)c1cc[n+]([O-])cc1 | 6.04% |
| COc1cc(/C=N/NC(=S)Nc2cccc(C(=O)O)c2)cc(OC)c1OC | -7.56% |
| CC(NC(=O)c1ccc(NC(=O)CC2SC(N3CCCC3)=NC2=O)cc1)c1ccccc1 (stereo unspecified) | -7.82% |
| O=S(=O)(c1ccc(S(=O)(=O)N2CCOCC2)cc1)N1CCCC1 | 4.18% |
| CCCCC(=O)N(c1ccc(C(=O)O)cc1)c1nc(-c2ccc(Cl)cc2)c(CC)s1 | -4.2% |
| O=C(NC1CCCCC1)C1CC(=O)N(Cc2ccccc2)C1 (stereo unspecified) | -1.57% |
| C[N+](C)(C)C(Cc1ccccc1)C(=O)[O-] (stereo unspecified) | -4.58% |
| CCOc1cc(/C=N/NC(=O)c2cccnc2)ccc1O | 11.3% |
| CCOc1cc(Br)cc(/C=N/NC(=O)c2cccnc2)c1O | 15.9% |
| O=C(O)c1cccc(NC(=S)N/N=C/c2cccnc2)c1 | 4.47% |
| COc1ccccc1/C=N/NC(=O)C(=O)NCc1cccnc1 | -1.04% |
| O=C(O)c1cccc(NC(=S)N/N=C/c2cccc(O)c2)c1 | 2.28% |
| COc1cccc(/C=N/NC(=O)C[n+]2ccccc2)c1OC | 0.86% |
| COc1cccc(/C=N/NC(=O)C(=O)NCc2cccnc2)c1OC | -5.14% |
| COc1cc(OC)c(OC)cc1/C=N/NC(=O)C[n+]1ccccc1 | -11.7% |
